From PubChem BioAssay (Tox21)
Several values for one entry are separate records, joined by “and”; a condition that tells them apart may be missing. Equal values may be shown once. Results filed as inconclusive are left out. Activity calls are given as the source filed them. Unless noted, the call rests on the fitted dose curve; in most records, active means well fitted curve in the direction sought with a large enough effect in the repeat runs; inconclusive means weak or mixed curves; inactive means no such curve, though single readings can be large; an effect the other way counts as inactive or inconclusive.

Experiments:
[1] = qHTS assay to identify small molecule agonists of the peroxisome proliferator-activated receptor delta (PPARd) signaling pathway - cell viability counter screen (AID 743211); further: nearly all actives have a fitted effect of over 55% in size; further: potency means the concentration at half of the fitted maximal effect
Procedure, shortened: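 PPARd-bla HEK293H cells (3000/well) were pre-incubated 5 h at 37 C, then exposed to compound for 17 h at 37 C. After 2 h with LiveBLAzer substrate, CellTiter-Glo was added to the same wells; luminescence read after 30 min at room temperature.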

[2] = biological target: Peroxisome proliferator-activated receptor delta (Homo sapiens) (UniProt Q03181); assay: qHTS assay to identify small molecule agonists of the peroxisome proliferator-activated receptor delta (PPARd) signaling pathway (AID 743212; calls by dose curve)
Procedure, shortened: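 Read-out: beta-lactamase FRET fluorescence after 2 h room-temperature incubation with LiveBLAzer B/G substrate. Cells were HEK293H carrying a UAS-bla reporter for PPARd, treated at 37 C with DMSO-dissolved compounds.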

[3] = qHTS assay to identify small molecule antagonists of the peroxisome proliferator-activated receptor delta (PPARd) signaling pathway - cell viability counter screen (AID 743213); further: nearly all actives have a fitted effect of over 50% in size; further: potency means the concentration at half of the fitted maximal effect
Procedure, shortened: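 Luminescence from CellTiter-Glo, added after the bla read and incubated 30 min at room temperature, gives viability of HEK293H PPARd-bla cells exposed to compounds for 17 h at 37 C with 300 nM L165041.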

[4] = biological target: Peroxisome proliferator-activated receptor delta (Homo sapiens) (UniProt Q03181); assay: qHTS assay to identify small molecule antagonists of the peroxisome proliferator-activated receptor delta (PPARd) signaling pathway (AID 743215; active means well fitted inhibition curve with a large enough effect in the signal ratio in the repeat runs, not every such curve was filed as active; the % refers to the signal ratio;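 further: cells stimulated with agonist L165041 at 300 nM final during compound exposure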; further: potency means the concentration at half of the fitted maximal effect)
Procedure, shortened: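 Cells: HEK293H with a UAS-driven beta-lactamase reporter responsive to PPARd. Compounds were co-added with L165041 (300 nM, final) and incubated 17 h at 37 C before a 2 h room-temperature FRET substrate step and fluorescence reading.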

[5] = biological target: Bile acid receptor (Homo sapiens) (UniProt Q96RI1); assay: qHTS assay to identify small molecule antagonists of the farnesoid-X-receptor (FXR) signaling pathway (AID 743217; active means well fitted inhibition curve with a large enough effect in the signal ratio in the repeat runs, not every such curve was filed as active; the % refers to the signal ratio; further: potency means the concentration at half of the fitted maximal effect)
Procedure, shortened: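 Cells carrying a UAS-driven beta-lactamase reporter (GeneBLAzer FXR-UAS-bla HEK 293T) were plated and rested 5 h at 37 °C. Compounds in DMSO were added alongside chenodeoxycholic acid agonist at 50 uM final and left 16 h at 37 °C before FRET substrate readout.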

[6] = biological target: Bile acid receptor (Homo sapiens) (UniProt Q96RI1); assay: qHTS assay to identify small molecule agonists of the farnesoid-X-receptor (FXR) signaling pathway (AID 743220; active means well fitted activation curve with a large enough effect in the signal ratio in the repeat runs, not every such curve was filed as active; the % refers to the signal ratio)
Procedure, shortened: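 FXR-UAS-bla HEK 293T cells carrying a UAS-driven beta-lactamase reporter were plated for 5 h at 37C/5% CO2, then exposed to DMSO-dissolved Tox21 10K compounds for 16 h at 37C. A LiveBLAzer B/G FRET substrate was loaded for 2 h at room temperature before fluorescence reading.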

[7] = qHTS assay to identify small molecule antagonists of the farnesoid-X-receptor (FXR) signaling pathway - cell viability counter screen (AID 743221; active means well fitted cell-killing curve with a large enough effect in the repeat runs, not every such curve was filed as active; further: nearly all actives have a fitted effect of over 50% in size; further: potency means the concentration at half of the fitted maximal effect)
Procedure, shortened: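 GeneBLAzer FXR-UAS-bla HEK 293T cells, compound plus chenodeoxycholic acid (50 uM final), 16 h at 37 C. CellTiter-Glo added to the same wells after the beta-lactamase read; luminescence read after 30 min at room temperature as viability.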

[8] = biological target: Vitamin D3 receptor (Homo sapiens) (UniProt P11473); assay: qHTS assay to identify small molecule agonists of the vitamin D receptor (VDR) signaling pathway (AID 743222; calls by dose curve)
Procedure, shortened: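 Cells carrying a VDR-driven beta-lactamase reporter are seeded at 2,000 per well and rested 4 h. Compounds in DMSO are added for 16 h at 37C, and FRET substrate fluorescence is measured after 2 h at room temperature.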

[9] = qHTS assay to identify small molecule agonists of the vitamin D receptor (VDR) signaling pathway - cell viability counter screen (AID 743224); further: nearly all actives have a fitted effect of over 50% in size; further: potency means the concentration at half of the fitted maximal effect
Procedure, shortened: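 Cells: VDR-bla, 2,000/well, settled 4 h. Treatment: compounds in DMSO, 16 h, 37C/5% CO2. Readout: CellTiter-Glo luminescence after 30 min RT.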

[10] = qHTS assay to identify small molecule antagonists of the vitamin D receptor (VDR) signaling pathway - cell viability counter screen (AID 743225); further: nearly all actives have a fitted effect of over 50% in size; further: potency means the concentration at half of the fitted maximal effect
Procedure, shortened: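 VDR-UAS-bla HEK 293T cells were plated and incubated 4 h at 37C, then dosed with compound plus 3 nM (final) 1-alpha,25-dihydroxyvitamin D3 for 16 h. After the 2 h beta-lactamase read, viability in the same wells was read as CellTiter-Glo luminescence after 30 min at room temperature.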

[11] = qHTS assay to identify small molecule agonists of the NFkB signaling pathway - cell viability counter screen (AID 1159515; calls by dose curve; further: nearly all actives have a fitted effect of over 55% in size; further: potency means the concentration at half of the fitted maximal effect)
Procedure, shortened: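 Cells are seeded (2,000 NFkB-bla ME-180 per well), rested overnight, and dosed with DMSO-dissolved compounds for 5 hr at 37 C. Viability is then read by CellTiter-Glo luminescence after 30 min at room temperature.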

[12] = qHTS assay to identify small molecule agonists of the endoplasmic reticulum stress response signaling pathway - cell viability counter screen (AID 1159517; calls by dose curve; further: nearly all actives have a fitted effect of over 50% in size; further: potency means the concentration at half of the fitted maximal effect)
Procedure, shortened: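 Steps: seed 1,500 ESRE-bla HeLa cells per well; incubate overnight at 37 C, 5% CO2; add compounds in DMSO for 5 hr; run FRET substrate 2 hr RT; add CellTiter-Glo, wait 30 min, read luminescence.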

[13] = qHTS assay to identify small molecule antagonists of the retinoid-related orphan receptor gamma (ROR-gamma) signaling pathway - cell viability counter screen (AID 1159520); further: nearly all actives have a fitted effect of over 50% in size; further: potency means the concentration at half of the fitted maximal effect
Procedure, shortened: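 Tet-on ROR gamma CHO cells were given compounds for 2 hr, then doxycycline hyclate at 1 uM final, and incubated 16 hr at 37 C. Viability was measured as ATP content by CellTiter-Glo luminescence.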

[14] = biological target: Nuclear receptor ROR-gamma (Homo sapiens) (UniProt P51449); assay: qHTS assay to identify small molecule antagonists of the retinoid-related orphan receptor gamma (ROR-gamma) signaling pathway (AID 1159521; further: nearly all actives have a fitted effect of over 50% in size; further: potency means the concentration at half of the fitted maximal effect)
Procedure, shortened: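 Tet-on ROR-gamma CHO cells with ROR response element-luciferase reporter; compounds added 2 hr before 1 uM doxycycline induction, then 16 hr at 37 C. Antagonism scored as decreased ONE-Glo luminescence.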

[15] = qHTS assay to identify small molecule agonists of the AP-1 signaling pathway - cell viability counter screen (AID 1159525; calls by dose curve; further: nearly all actives have a fitted effect of over 55% in size)
Procedure, shortened: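 Same-well cytotoxicity counter screen of the Tox21 10K library in ME-180 cells. The readout is ATP-dependent luminescence after 5 h compound treatment. Data are normalised to DMSO and tetra n-octyl ammonium bromide controls.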

[16] = qHTS assay to identify small molecule agonists of the AP-1 signaling pathway (AID 1159526; calls by dose curve)
[17] = biological target: Vitamin D3 receptor (Homo sapiens) (UniProt P11473); assay: qHTS assay to identify small molecule antagonists of the vitamin D receptor (VDR) signaling pathway (AID 743223; active means well fitted inhibition curve with a large enough effect in the signal ratio in the repeat runs, not every such curve was filed as active; the % refers to the signal ratio)
Procedure, shortened: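 VDR-bla cells were treated with compound plus 3 nM final 1alpha,25-dihydroxyvitamin D3 for 16 h at 37C. Beta-lactamase reporter read by B/G FRET substrate fluorescence after 2 h at room temperature. qHTS format.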

[18] = qHTS assay to identify small molecule agonists of the endoplasmic reticulum stress response signaling pathway (AID 1159516; active means well fitted activation curve with a large enough effect in the signal ratio in the repeat runs, not every such curve was filed as active; the % refers to the signal ratio)
Procedure, shortened: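 Cells are seeded at 1,500 per well and incubated overnight. Compounds in DMSO are added for 5 hr at 37 C, then beta-lactamase FRET substrate for 2 hr at room temperature, and fluorescence at 460 and 530 nm is measured.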

[19] = qHTS assay to identify small molecule agonists of the farnesoid-X-receptor (FXR) signaling pathway - cell viability counter screen (AID 743218); further: nearly all actives have a fitted effect of over 45% in size; further: potency means the concentration at half of the fitted maximal effect
Procedure, shortened: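 Cells were seeded, left 5 h at 37 C and 5% CO2, then dosed with compound in DMSO for 16 h. After the beta-lactamase FRET read, CellTiter-Glo was added and luminescence measured 30 min later.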

[20] = biological target: Retinoic acid receptor RXR-alpha (Homo sapiens) (UniProt P19793); assay: qHTS assay to identify small molecule agonists of the RXR signaling pathway (AID 1159527; calls by dose curve; further: nearly all actives have a fitted effect of over 35% in size)
Procedure, shortened: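 GeneBLAzer RXR-alpha-UAS-bla HEK 293T cells in 2% charcoal-stripped FBS medium were exposed to compounds for 16 hr at 37 C in agonist mode. Beta-lactamase reporter read as 460/530 nm FRET ratio after 2 hr substrate loading.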

Measured: Potency

Retinoic acid receptor RXR-alpha (Homo sapiens), sequence (P19793 whole entry, looked up): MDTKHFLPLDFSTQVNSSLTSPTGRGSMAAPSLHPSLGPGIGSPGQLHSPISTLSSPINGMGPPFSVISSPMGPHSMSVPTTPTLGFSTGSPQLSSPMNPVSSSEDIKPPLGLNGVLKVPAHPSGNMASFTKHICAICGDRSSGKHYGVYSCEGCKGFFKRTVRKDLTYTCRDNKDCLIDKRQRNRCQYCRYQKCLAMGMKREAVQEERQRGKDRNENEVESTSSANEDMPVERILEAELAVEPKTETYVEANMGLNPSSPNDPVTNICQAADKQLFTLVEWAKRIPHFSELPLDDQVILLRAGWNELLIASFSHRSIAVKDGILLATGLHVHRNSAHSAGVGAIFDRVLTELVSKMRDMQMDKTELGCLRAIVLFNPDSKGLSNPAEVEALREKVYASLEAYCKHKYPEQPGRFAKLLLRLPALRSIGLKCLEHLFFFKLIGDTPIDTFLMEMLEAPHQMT
Vitamin D3 receptor (Homo sapiens), sequence (P11473 whole entry, looked up): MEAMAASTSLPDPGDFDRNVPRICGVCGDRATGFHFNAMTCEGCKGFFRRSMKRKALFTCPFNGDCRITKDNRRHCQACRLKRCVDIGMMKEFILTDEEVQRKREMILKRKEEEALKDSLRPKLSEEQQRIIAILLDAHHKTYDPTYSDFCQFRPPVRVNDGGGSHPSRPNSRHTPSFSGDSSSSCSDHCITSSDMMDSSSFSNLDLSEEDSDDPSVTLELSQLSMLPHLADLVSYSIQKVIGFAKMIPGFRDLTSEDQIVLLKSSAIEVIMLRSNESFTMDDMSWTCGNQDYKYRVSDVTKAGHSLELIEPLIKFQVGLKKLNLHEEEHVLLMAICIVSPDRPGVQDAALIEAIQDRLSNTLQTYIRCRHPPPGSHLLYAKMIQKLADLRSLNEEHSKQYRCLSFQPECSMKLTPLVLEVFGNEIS
Peroxisome proliferator-activated receptor delta (Homo sapiens), sequence (Q03181 whole entry, looked up): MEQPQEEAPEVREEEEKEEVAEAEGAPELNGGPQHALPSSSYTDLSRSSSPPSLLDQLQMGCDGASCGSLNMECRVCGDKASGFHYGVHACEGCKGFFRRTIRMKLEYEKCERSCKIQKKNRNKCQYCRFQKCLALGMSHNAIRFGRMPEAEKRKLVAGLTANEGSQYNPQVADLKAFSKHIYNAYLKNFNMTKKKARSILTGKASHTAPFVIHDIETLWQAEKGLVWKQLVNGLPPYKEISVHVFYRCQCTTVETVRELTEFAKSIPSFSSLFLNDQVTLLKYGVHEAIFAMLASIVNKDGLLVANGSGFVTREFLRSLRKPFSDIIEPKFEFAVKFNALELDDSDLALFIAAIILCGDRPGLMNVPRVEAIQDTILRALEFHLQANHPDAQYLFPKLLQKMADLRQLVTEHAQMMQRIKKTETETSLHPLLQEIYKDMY
Bile acid receptor (Homo sapiens), sequence (Q96RI1 whole entry, looked up): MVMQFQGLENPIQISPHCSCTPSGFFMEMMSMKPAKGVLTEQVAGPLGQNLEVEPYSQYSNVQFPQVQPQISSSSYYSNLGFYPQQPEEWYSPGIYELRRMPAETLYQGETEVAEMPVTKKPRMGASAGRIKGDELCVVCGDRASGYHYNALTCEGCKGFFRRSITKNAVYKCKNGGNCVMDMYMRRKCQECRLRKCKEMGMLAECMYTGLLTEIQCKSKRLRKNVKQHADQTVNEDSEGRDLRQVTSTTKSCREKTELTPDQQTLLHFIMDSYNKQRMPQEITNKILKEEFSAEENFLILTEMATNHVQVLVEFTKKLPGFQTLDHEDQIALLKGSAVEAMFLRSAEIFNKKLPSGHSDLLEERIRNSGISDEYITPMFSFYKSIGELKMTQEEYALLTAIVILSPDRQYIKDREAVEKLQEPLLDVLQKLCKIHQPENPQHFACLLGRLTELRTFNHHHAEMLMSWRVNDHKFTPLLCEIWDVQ

O=C(O)Cc1ccccc1Nc1c(Cl)cccc1Cl
inactive: [1] | [2] | [3] | [4] | [5] | [6] | [7] | [8] | [9] | [10] | [11] | [12] | [13] | [14] | [15] | [16]

C=CC(=O)Nc1cc2c(Nc3ccc(F)c(Cl)c3)ncnc2cc1OCCCN1CCOCC1
inactive: [3] | [4] | [7] | [17] | [9] | [10] | [18] | [14]
active: [11] 15.1 µM

CCCCCCCCCCCC(=O)OCC(C)OC(=O)CCCCC(=O)O (stereo unspecified)
inactive: [1] | [2] | [3] | [4] | [19] | [7] | [8] | [9] | [10] | [11] | [12] | [13] | [14] | [15] | [16] | [20]

CCCC1CCC(=O)CC1
inactive: [1] | [3] | [19] | [7] | [9] | [10] | [11] | [12] | [13] | [14] | [15] | [16] | [20]

O=C(Oc1ccccc1)Oc1ccccc1
inactive: [1] | [4] | [5] | [6] | [7] | [8] | [17] | [9] | [10] | [11] | [18] | [15] | [16]

CC(C)(C)c1csc(-c2cc3cc(OCc4ccccc4CC(=O)O)ccc3o2)n1
active: [1] 24.5 µM | [3] 30.9 µM
inactive: [6] | [7] | [11] | [18]

CCCCCCCCCCCCOCCOCCOCCOCCOCCOCCOCCOCCOCCO
active: [1] 33.5 µM | [7] 26.6 µM | [10] 10.7 µM
inactive: [8] | [11] | [18]

Nc1nc(-c2ccccc2)cs1
inactive: [1] | [3] | [5] | [19] | [7] | [8] | [17] | [9] | [10] | [11] | [18] | [15] | [20]

CN(C)Cc1ccccc1O
inactive: [1] | [3] | [4] | [5] | [6] | [7] | [8] | [17] | [9] | [10] | [11] | [12] | [13] | [14] | [15] | [16] | [20]

Cc1ccc(C(=O)O)cc1
inactive: [1] | [2] | [4] | [5] | [19] | [7] | [9] | [10] | [11] | [13] | [14] | [15] | [16] | [20]

CCCCCCCCCCCCCCCC[N+](C)(C)CC
active: [1] 21.9 µM and 29.8 µM | [3] 17.4 µM and 21.1 µM | [19] 31 µM and 29.8 µM | [7] 43.8 µM and 29.8 µM | [9] 21.9 µM | [10] 13.8 µM and 23.9 µM | [11] 21.3 µM | [12] 24.6 µM | [13] 61.3 µM and 23.7 µM | [14] 17.3 µM and 2.98 µM

CCOc1ccc2ccccc2c1C(=O)N[C@@H]1C(=O)N2[C@@H]1SC(C)(C)[C@@H]2C(=O)O
inactive: [1] | [2] | [4] | [19] | [6] | [7] | [8] | [17] | [9] | [10] | [11] | [13] | [14] | [15] | [16] | [20]

COC(=O)Nc1nc2ccc(C(=O)c3ccccc3)cc2[nH]1
inactive: [1] | [3] | [4] | [19] | [6] | [7] | [8] | [9] | [10] | [11] | [12] | [15]
active: [5] 1.06 µM

Sc1nc2ccccc2s1
active: [4] 38.9 µM
inactive: [2] | [5] | [19] | [7] | [8] | [17] | [10] | [11] | [12] | [15]

Nc1nc2c(ncn2COCCO)c(=O)[nH]1
inactive: [1] | [2] | [3] | [4] | [5] | [19] | [6] | [7] | [11] | [13] | [14] | [15] | [16] | [20]

COc1ccc(NC(=O)CC(C)=O)cc1
inactive: [1] | [2] | [3] | [4] | [19] | [7] | [8] | [17] | [10] | [11] | [13] | [14] | [15] | [16] | [20]

Oc1ccccc1O
inactive: [1] | [4] | [19] | [7] | [8] | [17] | [9] | [10] | [11] | [12] | [13] | [15] | [16] | [20]
